# Results as given in PubChem BioAssay.
# Activity calls are given as the source filed them. Unless noted, the rule behind the calls is not given here.
# Columns and labels:
# [1] = tested on: Wnt5a (protein binding on small-molecule microarray); assay: small molecules binding Wnt5a protein – biophysical, small-molecule microarray, 635/667 nm fluorescence, primary screen (AID 1142); details: 635 nm fluorescence, higher = more signal;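 note: fluorescence read at 667 nm with signal to noise per printed feature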
# [2] = ATP-based viability of Huh7 replicon cells – cell-based, CellTiter-Glo luminescence, basal, 48 h, cytotoxicity control for HCV replication inhibitor project, primary screen (AID 1143); details: higher = more signal, called active from +8 up or from −8 down;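 note: Huh7 hepatoma cells carrying a hepatitis C replication reporter with no stimulus; test concentration not given here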
# [3] = Pseudomonas biofilm growth suppression – PAO1 strain, BacTiter-Glo luminescence, LB-PBS, primary screen (AID 1144); details: P. aeruginosa PAO1 biofilm, 12 h, higher = more signal
# [4] = basal CRE-LacZ reporter activity in PC12 – cell-based, unstimulated, primary screen (AID 1145); details: no forskolin, luminescence, 4.5 h, higher = more signal, called active from +8 up or from −8 down
# [5] = forskolin-driven CRE-LacZ activity in PC12 – cell-based, CRE-LacZ reporter, forskolin-stimulated, primary screen (AID 1146); details: luminescence, 4.5 h, higher = more signal, called active from +8 up or from −8 down;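 note: PC12 cells with 6xCRE LacZ reporter stimulated by forskolin 10 µM; beta-galactosidase reporter signal reflecting CREB driven transcription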
# [6] = target: Streptavidin (Streptomyces avidinii) (UniProt P22629); assay: compounds binding control protein streptavidin – biophysical, small-molecule microarray, 635/667 nm fluorescence, artefact control for SMM compound annotation, primary screen (AID 1147); details: higher = more signal;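 note: signal reflects streptavidin binding to arrayed compounds as a control protein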
# Streptavidin (Streptomyces avidinii), sequence (P22629 whole entry, looked up): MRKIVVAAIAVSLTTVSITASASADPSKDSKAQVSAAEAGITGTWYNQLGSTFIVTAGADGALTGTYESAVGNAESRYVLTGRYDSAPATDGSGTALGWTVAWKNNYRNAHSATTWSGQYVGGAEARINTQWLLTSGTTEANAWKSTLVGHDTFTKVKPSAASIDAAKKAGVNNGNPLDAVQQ
# [7] = probe aInhba binding on compound microarray – biochemical, small-molecule microarray, 635/667 nm fluorescence, primary screen (AID 1148); details: higher = more signal;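 note: score merges 667nm spot fluorescence with signal-to-noise for antibody binding to printed compounds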
# Torsin-1A (Homo sapiens) [8] = target: Torsin-1A (Homo sapiens) (UniProt O14656); assay: TOR1A wild-type binding on microarray – cell lysate, small-molecule microarray, lysate, 635/667 nm, primary screen (AID 1149); details: COS7 hTOR1A-WT lysate, 635 nm fluorescence, higher = more signal
# Torsin-1A (Homo sapiens), sequence (O14656 whole entry, looked up): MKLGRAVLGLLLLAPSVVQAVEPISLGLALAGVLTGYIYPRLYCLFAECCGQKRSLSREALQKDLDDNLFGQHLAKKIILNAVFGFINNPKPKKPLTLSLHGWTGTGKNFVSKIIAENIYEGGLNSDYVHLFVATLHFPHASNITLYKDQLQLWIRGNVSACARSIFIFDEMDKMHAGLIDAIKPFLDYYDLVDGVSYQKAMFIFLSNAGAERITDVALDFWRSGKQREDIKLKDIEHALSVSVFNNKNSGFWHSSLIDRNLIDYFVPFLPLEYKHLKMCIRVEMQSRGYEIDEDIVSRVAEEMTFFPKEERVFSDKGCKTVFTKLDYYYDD
# Torsin-1A (Homo sapiens) [9] = target: Torsin-1A (Homo sapiens) (UniProt O14656); assay: torsin A mutant lysate binding on microarrays – cell lysate, small-molecule microarray, COS7 lysate, 635/667 nm fluorescence, primary screen (AID 1150); details: COS7 hTOR1A mutant lysate, 635 nm fluorescence, higher = more signal;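 note: score pools 667 nm emission and signal to noise measuring lysate protein binding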
# [10] = tested on: Sonic hedgehog protein (Shh); assay: Sonic hedgehog microarray binding compounds – biochemical, small-molecule microarray, 635/667 nm fluorescence, primary screen (AID 1151); details: 635 nm fluorescence, higher = more signal;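 note: Shh protein binding to compounds spotted on small-molecule microarray slides; score combines spot fluorescence intensity with signal-to-noise across triplicate slides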
# [11] = optical density shifts of acrAB sulA E. coli – strain DRC41, OD650, 48 h, E. coli filamentation inducer project, primary screen (AID 1152); details: higher = more signal, called active from +8 up or from −8 down;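 note: E. coli MC1000 strain DRC41 lacking acrAB efflux pump and sulA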
# [12] = probe aLefty1 binding on compound microarray – biochemical, small-molecule microarray, 635/667 nm fluorescence, primary screen (AID 1153); details: higher = more signal;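 note: score merges spot fluorescence with signal-to-noise ratio from the scanned slide images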
# [13] = plasmodial surface anion channel blockers, osmotic lysis – cell-based, P. falciparum Indochina, OD700, 1 h, primary screen (AID 1154); details: P. falciparum Indochina infected RBC osmotic lysis, higher = more signal, called active from +8 up or from −8 down
# [14] = plasmodial surface anion channel blockers, osmotic lysis – cell-based, P. falciparum Indochina, OD700, 2 h, primary screen (AID 1155);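 note: lysis reports solute entry through the parasite surface anion channel PSAC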; details: P. falciparum Indochina infected erythrocytes, higher = more signal, called active from +8 up or from −8 down
# [15] = changes in parasitized red cell lysis, either direction – P. falciparum Indochina, OD700, 3 h, PSAC antagonist project, primary screen (AID 1156); details: P. falciparum-infected erythrocytes, osmotic lysis, higher = more signal, called active from +8 up or from −8 down
# [16] = plasmodial surface anion channel blockers, osmotic lysis – cell-based, P. falciparum Indochina, OD700, 18 h, primary screen (AID 1157); details: P. falciparum Indochina infected erythrocytes, osmotic lysis OD700, 18 h; higher = more signal, called active from +8 up or from −8 down
# [17] = S6 kinase pathway phospho-S6 level changes – cell-based, A549, cytoblot, luminescence, serum-stimulated, primary screen (AID 1158); details: 5 h, higher = more signal;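 note: serum-stimulated A549 lung adenocarcinoma cells; signal is phosphorylated S6 detected by cytoblot immunostaining with HRP secondary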
# [18] = target: NADPH oxidase 2 (Homo sapiens) (UniProt P04839); assay: compounds shifting NOX2 Amplex Red fluorescence – cell-based, HEK293-NOX2, PMA-stimulated, NOX inhibitor project, primary screen (AID 1159); details: 45 min, higher = more signal, called active from +8 up or from −8 down; note: test concentration not given here
# NADPH oxidase 2 (Homo sapiens), sequence (P04839 whole entry, looked up): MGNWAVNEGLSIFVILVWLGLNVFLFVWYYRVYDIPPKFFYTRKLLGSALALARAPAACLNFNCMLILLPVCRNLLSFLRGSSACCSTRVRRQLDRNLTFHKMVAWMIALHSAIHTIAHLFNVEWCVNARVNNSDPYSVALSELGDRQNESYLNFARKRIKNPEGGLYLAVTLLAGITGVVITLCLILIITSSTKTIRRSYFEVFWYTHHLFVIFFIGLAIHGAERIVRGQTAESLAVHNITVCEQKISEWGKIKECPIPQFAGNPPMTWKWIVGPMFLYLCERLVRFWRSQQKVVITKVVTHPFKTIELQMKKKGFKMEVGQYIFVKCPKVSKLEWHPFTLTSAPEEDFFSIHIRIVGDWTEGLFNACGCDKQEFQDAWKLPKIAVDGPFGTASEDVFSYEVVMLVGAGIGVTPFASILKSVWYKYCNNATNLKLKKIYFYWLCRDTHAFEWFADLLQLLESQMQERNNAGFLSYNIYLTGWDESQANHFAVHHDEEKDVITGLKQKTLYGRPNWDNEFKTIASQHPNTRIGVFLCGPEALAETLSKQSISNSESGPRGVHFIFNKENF
# [19] = target: NADPH oxidase 4 (Homo sapiens) (UniProt Q9NPH5); assay: compounds shifting NOX4 Amplex Red fluorescence – cell-based, HEK293-NOX4, tetracycline-induced, NOX inhibitor project, primary screen (AID 1160); details: HEK293-NOX4, Amplex Red H2O2 fluorescence, 45 min; higher = more signal, called active from +8 up or from −8 down
# NADPH oxidase 4 (Homo sapiens), sequence (Q9NPH5 whole entry, looked up): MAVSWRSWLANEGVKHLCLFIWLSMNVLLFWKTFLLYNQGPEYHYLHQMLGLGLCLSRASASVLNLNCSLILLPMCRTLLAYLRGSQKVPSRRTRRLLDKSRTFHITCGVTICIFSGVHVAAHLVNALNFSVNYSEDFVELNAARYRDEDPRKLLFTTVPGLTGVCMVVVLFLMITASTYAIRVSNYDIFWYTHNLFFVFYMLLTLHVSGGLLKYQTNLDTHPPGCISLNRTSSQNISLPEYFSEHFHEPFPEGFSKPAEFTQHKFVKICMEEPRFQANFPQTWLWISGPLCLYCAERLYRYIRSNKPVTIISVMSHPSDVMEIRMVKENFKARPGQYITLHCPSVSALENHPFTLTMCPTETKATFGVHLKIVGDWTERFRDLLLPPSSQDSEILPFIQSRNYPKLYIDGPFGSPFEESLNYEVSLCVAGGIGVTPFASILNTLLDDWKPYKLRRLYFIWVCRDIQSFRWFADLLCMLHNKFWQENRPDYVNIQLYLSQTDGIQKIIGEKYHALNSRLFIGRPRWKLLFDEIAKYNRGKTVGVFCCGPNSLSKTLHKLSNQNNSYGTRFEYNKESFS
# [20] = target: NADPH oxidase 5 (Homo sapiens) (UniProt Q96PH1); assay: compounds shifting NOX5 Amplex Red fluorescence – cell-based, HEK293-NOX5, NOX inhibitor project, primary screen (AID 1161); details: HEK293-NOX5, ionomycin, 45 min, higher = more signal
# NADPH oxidase 5 (Homo sapiens), sequence (Q96PH1 whole entry, looked up): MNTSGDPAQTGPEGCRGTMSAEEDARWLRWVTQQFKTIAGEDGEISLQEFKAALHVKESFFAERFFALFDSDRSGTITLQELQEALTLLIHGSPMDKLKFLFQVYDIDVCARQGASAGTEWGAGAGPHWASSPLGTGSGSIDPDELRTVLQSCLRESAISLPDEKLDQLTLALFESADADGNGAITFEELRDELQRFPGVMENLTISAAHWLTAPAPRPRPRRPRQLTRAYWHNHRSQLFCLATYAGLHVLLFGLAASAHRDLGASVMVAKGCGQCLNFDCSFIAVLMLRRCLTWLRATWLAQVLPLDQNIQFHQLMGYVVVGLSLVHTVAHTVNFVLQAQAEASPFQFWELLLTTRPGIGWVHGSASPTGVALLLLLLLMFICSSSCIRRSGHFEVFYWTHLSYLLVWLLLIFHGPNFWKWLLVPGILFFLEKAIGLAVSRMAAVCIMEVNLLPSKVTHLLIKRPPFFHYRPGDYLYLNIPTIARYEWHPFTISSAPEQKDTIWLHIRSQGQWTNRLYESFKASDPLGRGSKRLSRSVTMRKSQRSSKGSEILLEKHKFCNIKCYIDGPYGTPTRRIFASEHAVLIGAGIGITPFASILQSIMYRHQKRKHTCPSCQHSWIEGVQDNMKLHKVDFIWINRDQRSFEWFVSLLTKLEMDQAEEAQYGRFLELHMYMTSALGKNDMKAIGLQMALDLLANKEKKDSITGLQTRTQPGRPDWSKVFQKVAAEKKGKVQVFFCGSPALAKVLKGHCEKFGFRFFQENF
Structure (SMILES),composite z-score [1],z-score [2],z-score [3],z-score [4],z-score [5],composite z-score [6],composite z-score [7],composite z-score (Torsin-1A (Homo sapiens) [8]),composite z-score (Torsin-1A (Homo sapiens) [9]),composite z-score [10],z-score [11],composite z-score [12],z-score [13],z-score [14],z-score [15],z-score [16],z-score [17],z-score [18],z-score [19],z-score [20]
COC(=O)[C@@]1(Cc2ccc(OC)cc2)[C@H]2c3cc(C(=O)N(C)C)n(Cc4ccc(C)c(F)c4F)c3C[C@H]2CN1C(=O)c1ccccc1,0.109,-1.49 (inactive),-0.763 (inactive),1.53 (inactive),1.24 (inactive),0.569,0.0179,-0.124,-0.0724,-1.09,-1.37 (inactive),0.187,1.76 (inactive),-0.0758 (inactive),0.571 (inactive),0.788 (inactive),0.0141,-0.795 (inactive),-0.522 (inactive),3.23
Cc1ccc(S[C@]2(C(=O)O)CC(=O)N(Cc3cc(C(F)(F)F)cc(C(F)(F)F)c3)[C@@H]2c2ccc(CO)cc2I)cc1,0.176,-2.71 (inactive),0.519 (inactive),0.261 (inactive),0.859 (inactive),-0.718,-0.106,-1.1,-0.3,0.42,0.367 (inactive),0.26,5.86 (inactive),0.877 (inactive),1.03 (inactive),0.522 (inactive),0.243,1.75 (inactive),-2.5 (inactive),0.547
COC(=O)[C@@]1(Cc2ccc(OC)cc2)[C@H]2c3cc(C(=O)N(C)C)n(CCc4ccc(OC)c(Br)c4)c3C[C@H]2CN1C(=O)c1ccccc1,0.839,-3.88 (inactive),0.28 (inactive),0.39 (inactive),0.0318 (inactive),1.95,0.993,-0.242,0.733,0.116,-1.52 (inactive),1.61,3.73 (inactive),1.39 (inactive),0.307 (inactive),1.35 (inactive),-0.21,-0.052 (inactive),0.493 (inactive),0.527
CN(C)c1ccc(C(O)C2C=CC3C(=O)NC(=O)C3N2Nc2ccc(Cl)cc2Cl)cc1 (stereo not given),-0.0936,0.126 (inactive),-1.03 (inactive),0.629 (inactive),0.628 (inactive),0.437,0.13,-0.0205,0.776,-0.214,-0.85 (inactive),0.68,3.51 (inactive),0.567 (inactive),1.45 (inactive),1.27 (inactive),-0.645,-1.15 (inactive),-4.56 (inactive),-2.72
COCCCNC(=O)[C@@H]1c2ccccc2C(=O)N(CC23CC4CC(CC(C4)C2)C3)[C@H]1c1ccc(CO)cc1,1.01,-4.78 (inactive),-0.689 (inactive),-0.0259 (inactive),-1.07 (inactive),-0.269,0.266,0.306,0.262,1.03,-0.162 (inactive),0.276,4.59 (inactive),-0.14 (inactive),3.38 (inactive),-0.877 (inactive),2.61,-1.24 (inactive),-2.34 (inactive),-4.2
CCCC=C(CCC)[C@@H](NC(=O)c1ccccc1)c1ccccc1,-0.149,-1.26 (inactive),0.202 (inactive),-0.561 (inactive),1.28 (inactive),0.405,0.0968,-0.106,-0.0692,-0.289,-0.845 (inactive),0.221,1.37 (inactive),0.894 (inactive),0.131 (inactive),0.812 (inactive),0.316,-0.523 (inactive),0.304 (inactive),0.895
CCCNC(=O)[C@@H]1c2ccccc2C(=O)N(C2CCCCC2)[C@H]1c1ccc(CO)cc1,0.15,-0.64 (inactive),-0.255 (inactive),-0.062 (inactive),-0.224 (inactive),0.573,0.0589,-0.244,0.0805,0.573,-0.401 (inactive),0.14,11 (active),0.867 (inactive),1.06 (inactive),0.72 (inactive),-0.326,0.747 (inactive),-0.201 (inactive),-1.24
C=CCN1C(=O)[C@@]2(Cc3ccccc3)N=C(c3ccc(OCCCO)cc3)O[C@H]2c2ccccc21,0.358,-1.81 (inactive),0.294 (inactive),1.07 (inactive),-0.984 (inactive),0.653,0.346,0.238,1.56,1.28,0.0648 (inactive),0.48,33.3 (active),32 (active),2.61 (inactive),9.79 (active),-0.586,-1.87 (inactive),0.969 (inactive),0.0569
